Records with an inconclusive call do not appear. Active and inactive are the calls of the source. Calls come from the whole dose curve; as a rule, active = well fitted curve in either direction with a large enough effect (not every such curve was filed as active); inconclusive = small, poorly fitted or top-dose-only effect, or another doubt; inactive = flat fitted curve, though single readings scatter.
Experiment: NFAT Signaling Pathway (AID 444);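 note: carbachol stimulus at about its EC50 of 1 µM final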
Details: Jurkat NFAT-bla M1, carbachol, beta-lactamase ratio, 5 h; at 17.2 µM (top of the series) unless noted
How it was run: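 Read-out: CCF4 FRET ratio (460 nm/530 nm) after 1 h RT dye loading, used for %activity and AC50 from titration series. Cells: Jurkat NFAT-β-lactamase/M1 line, treated with compound plus 1 uM carbachol for 5 h, 37 °C.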
% is set by controls: 0 for no effect and ±100 for the full control effect.

Activity change, negative = inhibition, inactive:
COc1ccc2[nH]c(C)c(C(=O)CN3CCN(C(=O)c4ccco4)CC3)c2c1 -1.42%, CCN(CC)CCCN1C(=O)C(=O)/C(=C(/O)c2ccc(Cl)cc2)C1c1ccccn1 (stereo not given) 5.22%, CCC(NC(=O)Nn1cnnc1)(C(F)(F)F)C(F)(F)F -0.332%, CCNc1nc(NC(C)C)nc(N(C#N)C(C)C(=O)N(C)C)n1 (stereo not given) 0.731%, Cc1cc(=O)oc2cc(OCCSCCN3CCOCC3)ccc12 3.73%, CCc1nc(NCCN2CCOCC2)c(C#N)c2c1CCCC2 -20.4%, COc1cccc(C2C(C(=O)c3cccs3)=C(O)C(=O)N2c2cc(C)on2)c1 (stereo not given) 16.2%, COCCNc1oc(-c2ccc(C)cc2)nc1C#N 1.1%, COc1cc(C)nc(Oc2ccc(=O)[nH]n2)n1 -26.6%, COc1cccc(-c2nnc3sc(-c4ccc(Cl)cc4)nn23)c1 -1.08%, CNc1oc(-c2ccc(Cl)cc2)nc1C#N 18.3%, COC(=O)C(NC(C)=O)(Nc1nc2ccc(S(C)(=O)=O)cc2s1)C(F)(F)F (stereo not given) 7%, CCN(CC)CCN1C(=O)C(=O)/C(=C(/O)c2ccc(C)cc2)C1c1cccnc1 (stereo not given) -5.95%, Cn1c(SCC(=O)NCc2ccccc2)nc2ccccc21 1.73%, CCNC(=O)COn1c(SCC(=O)NCC)nc2ccccc2c1=O 9.09%, CC(C(=O)N1CCCCC1)N1C(=O)c2ccccc2C1=O (stereo not given) 8.42%, CCOC(=O)c1[nH]c2ccc(C)cc2c1N -1.75%, CCN(CC)CCN1C(=O)C(=O)/C(=C(/O)c2ccc(OC(C)C)cc2)C1c1ccncc1 (stereo not given) 0.331%, CCOC(=O)c1c(C)cccc1OCC(N)=O 0.392%, Cc1cc(N2C(=O)C(=O)/C(=C(/O)c3ccccc3)C2c2cccs2)no1 (stereo not given) 19%, CC(C)CNc1nc2c(c(=O)n(C)c(=O)n2C)n1Cc1cccc(Br)c1 -2.14%, CCOC(=O)c1c(C)n(C)c2ccc(OC)c(NC(=O)c3cccs3)c12 5.2%, Cc1cc2c(c(=O)o1)C(Cc1ccccc1)C(C#N)=C(N)O2 (stereo not given) 9.9%, O=C(O)c1c[nH]c2ccc(S(=O)(=O)N3CCOCC3)cc12 -7.03%, COc1ccc(-c2nnc3sc(COc4ccccc4)nn23)cc1 -15.2%, Nc1nc(NC(=O)c2cccs2)nn1-c1ccccc1 7.64%, CCOC(=O)CSC1=C(C#N)C(c2ccc(C)cc2)C(C(=O)OC)C(=O)N1 (stereo not given) 6.97%, CCN1CCc2c(C#N)c(NCc3ccccc3)nc(N(CC)CC)c2C1 1.29%, CC(=O)N[C@H]1C[C@@H]1c1ccccc1 -8.6%, CCOC(=O)C1=C(C)NC(=O)C1CC(=O)Nc1ccccc1 (stereo not given) 25.9%, O=C(NCCC1=CCCCC1)c1ccc(=O)oc1 -4.94%, O=C(CC(c1ccc(F)cc1)c1ccco1)N1CCCC1 (stereo not given) -22.2%, Cn1c(=O)c2c(nc(NCc3ccc4c(c3)OCO4)n2Cc2ccccc2Cl)n(C)c1=O -8.43%, CCOC(=O)N1CCN(C2OC(=O)c3ccccc32)CC1 (stereo not given) 27.2%, CCN(CC)CCCN1C(=O)C(=O)/C(=C(/O)c2ccc(C)cc2)C1c1ccccn1 (stereo not given) 10.1%, CC(=O)Nc1ccc(S(=O)(=O)Nc2nc3n(n2)C(c2ccccc2)CC(=O)N3)cc1 (stereo not given) 2.5%, CC1CCCCN1C(=O)C12CCC(C)(/C(=N/O)C1)C2(C)C (stereo not given) 6.34%, CCc1nc(N2CCN(C(=O)c3ccccc3)CC2)c(C#N)c2c1COC(C)(C)C2 21.3%, CCCC(=O)Nc1sc2c(c1C#N)CCCC2 -0.791%, Nn1c(SCC(=O)Nc2ccc3c(c2)OCCO3)nnc1C(F)(F)F -1.93%

Experiment: Stat Signaling Pathway (AID 446);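 note: ME-180 cervical cancer cells given 40 pM IL-6 alongside compound; SIE-controlled beta-lactamase reporter measured as 460/530 nm FRET emission ratio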
Details: ME-180 (cervical carcinoma) SIE beta-lactamase reporter, IL-6 stimulated, 5 h; at 17.2 µM (top of the series) unless noted
How it was run: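 Normalization used AC90 stimulation (300 pM IL-6) and AC90 inhibition (125 nM pan-JAK inhibitor at 40 pM IL-6). The underlying signal is SIE-driven beta-lactamase in ME-180 cells after 5 h IL-6 exposure with compound.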

activity, negative = inhibition, inactive:
COc1ccc2[nH]c(C)c(C(=O)CN3CCN(C(=O)c4ccco4)CC3)c2c1 -3.32%, CCN(CC)CCCN1C(=O)C(=O)/C(=C(/O)c2ccc(Cl)cc2)C1c1ccccn1 (stereo not given) -0.716%, CCC(NC(=O)Nn1cnnc1)(C(F)(F)F)C(F)(F)F 5.97%, CCNc1nc(NC(C)C)nc(N(C#N)C(C)C(=O)N(C)C)n1 (stereo not given) 0.0609%, Cc1cc(=O)oc2cc(OCCSCCN3CCOCC3)ccc12 -0.537%, CCc1nc(NCCN2CCOCC2)c(C#N)c2c1CCCC2 6.43%, COc1cccc(C2C(C(=O)c3cccs3)=C(O)C(=O)N2c2cc(C)on2)c1 (stereo not given) -7.97%, COCCNc1oc(-c2ccc(C)cc2)nc1C#N 0.279%, COc1cc(C)nc(Oc2ccc(=O)[nH]n2)n1 13.6%, COc1cccc(-c2nnc3sc(-c4ccc(Cl)cc4)nn23)c1 11.1%, CNc1oc(-c2ccc(Cl)cc2)nc1C#N 5.14%, COC(=O)C(NC(C)=O)(Nc1nc2ccc(S(C)(=O)=O)cc2s1)C(F)(F)F (stereo not given) -5.35%, CCN(CC)CCN1C(=O)C(=O)/C(=C(/O)c2ccc(C)cc2)C1c1cccnc1 (stereo not given) 7.25%, Cn1c(SCC(=O)NCc2ccccc2)nc2ccccc21 4.04%, CCNC(=O)COn1c(SCC(=O)NCC)nc2ccccc2c1=O 8.5%, CC(C(=O)N1CCCCC1)N1C(=O)c2ccccc2C1=O (stereo not given) 3.42%, CCOC(=O)c1[nH]c2ccc(C)cc2c1N -1.27%, CCN(CC)CCN1C(=O)C(=O)/C(=C(/O)c2ccc(OC(C)C)cc2)C1c1ccncc1 (stereo not given) -2.31%, CCOC(=O)c1c(C)cccc1OCC(N)=O -2.4%, Cc1cc(N2C(=O)C(=O)/C(=C(/O)c3ccccc3)C2c2cccs2)no1 (stereo not given) -21%, CC(C)CNc1nc2c(c(=O)n(C)c(=O)n2C)n1Cc1cccc(Br)c1 -18.2%, CCOC(=O)c1c(C)n(C)c2ccc(OC)c(NC(=O)c3cccs3)c12 -16.1%, Cc1cc2c(c(=O)o1)C(Cc1ccccc1)C(C#N)=C(N)O2 (stereo not given) -12.4%, O=C(O)c1c[nH]c2ccc(S(=O)(=O)N3CCOCC3)cc12 6.65%, COc1ccc(-c2nnc3sc(COc4ccccc4)nn23)cc1 -8.06%, Nc1nc(NC(=O)c2cccs2)nn1-c1ccccc1 -0.835%, CCOC(=O)CSC1=C(C#N)C(c2ccc(C)cc2)C(C(=O)OC)C(=O)N1 (stereo not given) -7.08%, CCN1CCc2c(C#N)c(NCc3ccccc3)nc(N(CC)CC)c2C1 12.6%, CC(=O)N[C@H]1C[C@@H]1c1ccccc1 12.8%, CCOC(=O)C1=C(C)NC(=O)C1CC(=O)Nc1ccccc1 (stereo not given) 3.03%, O=C(NCCC1=CCCCC1)c1ccc(=O)oc1 7.23%, O=C(CC(c1ccc(F)cc1)c1ccco1)N1CCCC1 (stereo not given) -1.51%, Cn1c(=O)c2c(nc(NCc3ccc4c(c3)OCO4)n2Cc2ccccc2Cl)n(C)c1=O -2.58%, CCOC(=O)N1CCN(C2OC(=O)c3ccccc32)CC1 (stereo not given) 25.6%, CCN(CC)CCCN1C(=O)C(=O)/C(=C(/O)c2ccc(C)cc2)C1c1ccccn1 (stereo not given) 4.05%, CC(=O)Nc1ccc(S(=O)(=O)Nc2nc3n(n2)C(c2ccccc2)CC(=O)N3)cc1 (stereo not given) 1.09%, CC1CCCCN1C(=O)C12CCC(C)(/C(=N/O)C1)C2(C)C (stereo not given) 7.2%, CCc1nc(N2CCN(C(=O)c3ccccc3)CC2)c(C#N)c2c1COC(C)(C)C2 -14%, CCCC(=O)Nc1sc2c(c1C#N)CCCC2 8.33%, Nn1c(SCC(=O)Nc2ccc3c(c2)OCCO3)nnc1C(F)(F)F 9.15%

Source: PubChem BioAssay (NCATS)
